The source of these data is the OligoGym collection.
Note: reference of the scale not given here.

The target of one experiment is ACBD3. In words: pooled miR-30 sensor sort-seq; sequence = guide strand. The note with it: shRNA.
For the sequence TCTTCTTCTATCCGTCTCCTTT, the sensor-assay potency score (higher = more potent) is -0.731.

For TAGTAGACTGATTTTGACCGCC, the sensor-assay potency score (higher = more potent) came out at 0.374.

For the sequence TTAACTGACATCATATTACTTG, the sensor-assay potency score (higher = more potent) turned out to be 0.151.

Sequence TATTACTTGGTACAGTTGCATT showed a sensor-assay potency score (higher = more potent) of -1.49.

TAACTGACATCATATTACTTGG gave a sensor-assay potency score (higher = more potent) of -0.575.

Sequence TTTTTCTTTGAAGAAGCGCAGT returned a sensor-assay potency score (higher = more potent) of -0.812.

TTCTTTTGGTCCATTCTCCAGG: the sensor-assay potency score (higher = more potent) is -0.756.

Take TTGAAGTCTTTGATCTGAGGTC: the sensor-assay potency score (higher = more potent) is -0.0448.

TTAAATGTCATCTTCTGCCCAA: the sensor-assay potency score (higher = more potent) was 0.233.

TAAAGCTGCCATTATCTGCTGC registered a sensor-assay potency score (higher = more potent) of -0.101.

The sequence TTTCTCTTCACAACCGATGTTT yielded a sensor-assay potency score (higher = more potent) of -0.314.

For the sequence TTGCTGTGCAAGCTGGACTTGA, the sensor-assay potency score (higher = more potent) was -0.769.

The next experiment deals with ACCN2. The experiment is described as above. The note with it: shRNA.
For the sequence TCAGATTTGTTGAACTTCTTGG, the sensor-assay potency score (higher = more potent) was determined as 1.11.

Sequence TTGCACAGCGTGACAGCAGGGA yielded a sensor-assay potency score (higher = more potent) of 0.305.

Sequence TGAACTTATAGGTATCAGGATG gave a sensor-assay potency score (higher = more potent) of -1.02.

The sequence TTGGCTAAAGCGGAACTCGTTG came in with a sensor-assay potency score (higher = more potent) of -0.0624.

Sequence TTTGACGTCGTCCAGGCTGAGG gave a sensor-assay potency score (higher = more potent) of -1.49.

Sequence TTTTCCTCGTCGGCACAGCTTG returned a sensor-assay potency score (higher = more potent) of -1.19.

The sequence TGTAGCACTTTCCATAGCGTGT registered a sensor-assay potency score (higher = more potent) of -0.609.

As to TTGAAGTCTTCAGCGCTGCAGA, the sensor-assay potency score (higher = more potent) is -0.498.

Turning to TAGCACTTTCCATAGCGTGTGA, the sensor-assay potency score (higher = more potent) was -0.16.

With TTCAATGGTCTCATAGTTGAGG, the sensor-assay potency score (higher = more potent) is -0.393.

TTGAACGTGTAGCACTTTCCAT registered a sensor-assay potency score (higher = more potent) of -0.501.
